Screens (PubChem)
Shn3 3UTR inh: reduces Shn3 3'UTR luciferase signal in osteoblasts. inhibition, % at 12.5 µM. 360,000 compounds, 0.52% hits. Clone20 osteoblast Shn3 3'UTR firefly luciferase, 24 h;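 active = mean inhibition of at least 75% with every replicate also reaching 75%; inconclusive = mean inhibition at least 75% but some replicate below; inactive = mean inhibition below 75%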;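 note: 0% = median of neutral control wells and 100% = pilot-screen positive control compound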
Gli-Sufu block: antagonists of Gli-Sufu signaling. Sufu-KO-LIGHT fibroblasts, Gli luciferase reporter luminescence. inhibition, % at 5 µM. 340,000 compounds, 0.74% hits. AID 588413;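 active = inhibition above about 55%, limit read from the data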;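 note: 0% = DMSO-treated cells and 100% = wells with medium but no cells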
Jurkat NFkB inh: inhibitors of the PMA/ionomycin-induced NF-kB reporter in Jurkat cells | AID 435003 | inhibition, % at 4 µM | 330,000 compounds, 0.53% hits | PMA/ionomycin-induced NF-kB luciferase reporter, luminescence; in the data active = inhibition above about 50%
H9c2 TAG inh: inhibitors of triacylglycerol accumulation; inhibition, % at 12.5 µM; H9c2 cells, Nile Red lipid (TAG) fluorescence; cells loaded with 200 µM oleic acid; 230,000 compounds, 0.66% hits;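 active = pattern-corrected inhibition of lipid staining of at least 50% with the nuclear-stain viability signal not falling by more than 50%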;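 note: 0% = DMSO wells and 100% = triacsin C control wells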
697 NFkB inh: lowers PMA/ionomycin-induced NF-kB signal in 697 B cells | inhibition, % at 4 µM | AID 435022 | 697 B-cell NF-kB luciferase reporter, 16 h | 330,000 compounds, 0.33% hits; in the data active = inhibition above about 35%
aSyn UTR inh: MLPCN primary screen, SNCA 5' untranslated region. alpha-synuclein 5'UTR reporter, inhibitor activity. inhibition, % (tested at 7.5 µM). 300,000 compounds, 0.82% hits. AID 1813; in the data active = inhibition above about 60%; inconclusive = no clear call, values can overlap the other calls;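 note: H4 neuroglioblastoma cells stably carrying SNCA 5'UTR luciferase fusion; 0% = DMSO wells and 100% = positive control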
* marks the source's active call; other numbers are inactive results; ? = inconclusive; / = not tested or not shown; ! = not confirmed by another sample. A selection: hits, their analogues and other compounds. The true share with any hit is near 2.3%.

SMILES | Shn3 3UTR inh | Gli-Sufu block | Jurkat NFkB inh | H9c2 TAG inh | 697 NFkB inh | aSyn UTR inh
C=CC[n+]1c(-c2ccc(C)cc2)csc1Nc1ccc(NC(C)=O)cc1 | 79.7 | 44.3 | / | 5.5 | / | 100.4*
C[C@@H]1CCCCO[C@H](CN(C)S(=O)(=O)c2ccc(F)cc2)[C@@H](C)CN([C@H](C)CO)C(=O)c2cc(NC(=O)Nc3ccc(C(F)(F)F)cc3)ccc2O1 | 11.7 | / | / | 45.9 | / | /
COc1ccc(OCC(=O)Nc2nc3c(s2)CCCC3)cc1 | 2.0 | -14.8 | 0.8 | / | -7.4 | -30.0
Cc1ccc(C(=O)OCn2ncc(Cl)c(Cl)c2=O)cc1 | 90.8* | 3.2 | 13.6 | / | 0.8 | 43.1
Cc1c(C(=O)N2CCCC2)oc2c1-c1nn(CC(=O)NCCCN3CCCCC3)cc1CC2 | 2.3 | 5.4 | -20.2 | / | -21.7 | 10.9
CC(=O)Nc1cccc(C(=O)OC(C)C(=O)NC2CCCc3ccccc32)c1 (stereo not drawn) | 2.8 | 2.2 | 0.2 | -15.1 | -16.9 | 2.0
CN1CCN(C(c2ccc(F)cc2)c2ccc3cccnc3c2O)CC1 (stereo not drawn) | 27.0 | 4.7 | / | / | / | /
S=c1[nH]nc(-c2cc(-c3ccccc3)n[nH]2)n1/N=C/C(Br)=C/c1ccccc1 | 73.6 | -7.1 | 33.4 | 71.6* | -131.3 | -42.3
CC12Cc3ccc4ccccc4c3C=C1C[N+](C)(C)C2 (stereo not drawn) | -13.7 | -11.5 | -6.5 | 1.3 | -2.0 | -5.2
CCN1C(=O)[C@H]2[C@@H](c3ccc(-c4cccc(Cl)c4)c(OC)c3)N[C@@](CC(C)C)(C(=O)OC)[C@H]2C1=O | 24.0 | 1.9 | -13.9 | 70.0* | -6.3 | 15.4
COc1ccc(Nc2nnc(C)c3ccccc23)cc1C(N)=O | -13.7 | -1.2 | 5.0 | -1.9 | 2.9 | -55.4
C/C(=N\NC(=O)c1cc(Br)ccc1O)c1ccccn1 | 51.1 | 66.5* | -28.3 | -8.6 | -134.9 | 48.8
Cc1cccc(NC(=S)N=Nc2c(O)[nH]c3ccccc23)c1 | 81.1 | 14.2 | -2.9 | 15.0 | 3.0 | 53.3
Cc1conc1NC(c1cccs1)c1ccc2cccnc2c1O (stereo not drawn) | / | / | 18.2 | / | -9.8 | 66.3*
CC(Sc1nnc2ccccn12)C(=O)Nc1ncc(Cl)cc1Cl (stereo not drawn) | -13.8 | -30.8 | -1.2 | -2.8 | 7.9 | -38.0
COc1cc(OC)c(C#N)c(S(=O)(=O)Cc2ccccc2)c1 | 0.7 | 3.1 | -3.1 | / | 3.1 | -2.6
Nc1nn(-c2ccccc2)c(N)c1N=Nc1cccc(F)c1 | -86.9 | -99.0 | -15.2 | 53.6* | -232.3 | -57.2
COc1cccc(Nc2nc(NCC3CCCO3)c3ccccc3n2)c1 (stereo not drawn) | 87.7* | 47.0 | 28.6 | 4.6 | -88.2 | 11.8
Cc1ccc(NC(=O)c2ccc(Cl)c(N3C(=O)C=CC3=O)c2)cc1 | 91.8* | 10.1 | -24.4 | 9.5 | -51.2 | -25.3
O=C(N/N=C/c1ccccc1Cl)c1n[nH]c2c1CCCC2 | 54.2 | 0.7 | 6.7 | / | -17.7 | 83.5*
CC(/C=N/NC(=O)c1cc(-c2ccncc2)nc2ccccc12)=C\c1ccco1 | 13.0 | 50.0 | -20.7 | / | -6.5 | 86.1*
Cn1nc(C(=O)N2CCC(C(N)=O)CC2)c2c1-c1ccccc1SC2 | -25.2 | 9.2 | -20.8 | -1.4 | -5.1 | 6.4
C=CC[n+]1ccc(/C=C2\C=Cc3cc(C)ccc3N2CC)c2ccccc21 | 70.7 | 88.0* | / | 3.5 | / | /
COc1ccc(C(=O)c2c(C(F)(F)F)oc3c2C(=O)c2ccccc2C3=O)cc1 | 97.2* | 26.8 | 13.1 | 102.9 | -28.8 | 109.0*
COc1ccccc1CNC(=O)COC(=O)c1ccc([N+](=O)[O-])o1 | -6.0 | -6.7 | 5.2 | -16.8 | 17.5 | /
SMILES | Shn3 3UTR inh | Gli-Sufu block | Jurkat NFkB inh | H9c2 TAG inh | 697 NFkB inh | aSyn UTR inh
O=C(N/N=C/c1cc(Br)ccc1O)c1ccccc1Cl | 42.4 | 20.6 | 20.3 | / | -34.0 | 67.1*
O=C(NCc1ccncc1)C(F)(F)C(F)(F)C(=O)NCc1ccncc1 | -13.3 | 7.8 | 1.9 | -19.9 | -30.9 | 9.2
C#CCOCCOCCOCCNc1nc(N2CCN(C(=O)CCCCCCCCCCNC(=O)[C@H](CCCCN)n3cc(C[C@@H](C)CC)nn3)CC2)nc(N2CCN(C(=O)CCCCCCCCCCNC(=O)[C@H](CCCCN)n3cc(C[C@@H](C)CC)nn3)CC2)n1 | -15.8 | 6.9 | / | 88.4* | / | 106.8*
Cc1cc(C)c(O)c(-c2cc(C(=O)Nc3ccc(S(=O)(=O)N4CCOCC4)cc3)[nH]n2)c1 | 91.0* | 31.3 | 15.3 | 32.0 | -24.8 | -3.2
COc1ccc2ccc(=O)oc2c1CC=C(C)C | 9.9 | 0.7 | 12.5 | / | 8.7 | 24.9
CCCCCCN1C[C@H](n2cc(-c3ccc(F)cc3)nn2)[C@@H](O)C[C@@H]1c1ccccc1 | 6.2 | / | / | -1.9 | / | /
CN=c1scc(-c2ccc([N+](=O)[O-])cc2)n1/N=C/c1ccco1 | -25.3 | -53.6 | -111.3 | -20.9 | -143.1 | -58.7
CCCCNC(=O)c1ccc(Cn2c(=S)[nH]c3c([nH]c4ccc(OC)cc43)c2=O)cc1 | 42.5 | -5.5 | -18.6 | 19.5 | -7.4 | 105.1*
c1ccc(Nc2nc(NCc3ccco3)c3ccccc3n2)cc1 | 66.8 | 56.2* | -9.7 | 4.7 | -67.2 | -66.8
COC(=O)COn1c(-n2nc(C)cc2C)nc2ccccc2c1=O | -14.6 | 15.7 | 1.4 | / | 10.1 | -12.9
CCOCCCNC(=S)NCCCNc1nc2c(C)cc(C)cc2cc1C#N | -1.3 | 5.3 | / | 4.5 | / | /
CCNS(=O)(=O)c1ccc(NC(=O)c2ccccc2SCCOC)cc1 | 17.4 | 0.5 | -3.2 | 0.8 | 0.9 | 18.6
Cc1ccsc1/C=N/n1c(-c2ccccc2)n[nH]c1=S | 5.5 | 1.6 | -6.1 | / | 6.7 | 13.1
COc1ccc(C(=O)/C=C/C(=O)N(CC(=O)NC2CCCCC2)Cc2cccs2)c(O)c1 | 92.7* | 7.5 | -1.1 | -9.2 | 11.1 | 70.6*
C/C(=N\N=C(N)N)c1cc(Cl)ccc1Cl | 32.1 | 13.8 | 46.1 | / | 18.1 | 64.7*
Cc1cc(=O)n(CCO)c(O)c1C#N | -16.3 | -1.7 | -6.8 | -1.9 | 17.1 | 19.7
Cc1ccc(CNC(=O)CSc2nnnn2C)cc1 | -1.7 | -2.5 | 9.4 | / | 6.9 | -15.1
COc1ccc(S(=O)(=O)N2CCCCC2)cc1NC(=O)c1cccs1 | 13.9 | -5.6 | -8.7 | / | 3.5 | 5.0
c1ccc(-c2nnc(-c3ccccn3)c(-c3ccccn3)n2)nc1 | -6.6 | 3.0 | 2.1 | -1.9 | 6.3 | -8.7
Nc1[nH]n2c(=O)cc(-c3ccccc3)nc2c1N=Nc1ccccc1 | 9.2 | -1.1 | -1.4 | 6.0 | 5.9 | 67.6*
CN1CCN(C(c2ccc(Br)cc2)c2cc(Cl)c3cccnc3c2O)CC1 (stereo not drawn) | ? | 1.6 | 16.3 | / | -9.6 | 67.2*
O=C(NCc1ccc(F)cc1)c1ccccc1OCc1ccccc1 | 19.0 | 9.0 | -3.0 | / | -29.7 | 32.1
CC(OCc1ccccc1)C(NC(=O)OC(C)(C)C)C(=O)NCC1CCCO1 (stereo not drawn) | -1.7 | -10.7 | 4.7 | / | -4.7 | 8.3
CC(=O)c1cccc(NS(=O)(=O)c2c(C(=O)N3CCOCC3)c(C)n(C)c2C)c1 | -0.4 | 29.0 | 6.4 | / | 0.0 | 9.6
COC(=O)c1sc(SC)c(S(=O)(=O)C(C)C)c1N | -26.8 | 0.1 | 3.9 | 3.0 | 1.0 | -7.6
